In PubChem BioAssay AID2731 (National Center for Advancing Translational Sciences (NCATS), 2010):
This is one part of the list. Records with an inconclusive call do not appear. Calls of active or inactive are those of the source. Calls come from the whole dose curve; as a rule, active = well fitted curve in the direction sought with a large enough effect; inconclusive = small, poorly fitted or top-dose-only effect, or effect the other way, or another doubt; inactive = no such curve, though single readings can be large or run the other way.

Test: High Content Assay for Compounds that inhibit the Assembly of the Perinucleolar Compartment: PC3M Caspase 3/7 Activation
Settings: PC3M-GFP caspase 3/7 activation, luminescence, 24 h; series mostly up to 46.1 µM
Text: High Content Assay for Compounds that inhibit the Assembly of the Perinucleolar Compartment NIH Chemical Genomics Center [NCGC] NIH Molecular Libraries Probe Centers Network [MLPCN] MLPCN Grant: MH082371-01A2 Assay Submitter (PI): Sui Huang, Northwestern University, Feinberg School of Medicine, Cell and Molecular Biology, Chicago, Illinois. The perinucleolar compartment (PNC) is a non-membrane-bound nuclear subdomain that is associated with but structurally distinct from the nucleolus. The PNC is a heritable trait, in which the number of PNCs per cell in daughter cells often mimics that of their mother cells. The PNC is heterogeneous in shape, is stable through interphase, disassembles during mitosis, and reassembles in early G1. The PNC is concentrated with newly synthesized RNA polymerase III (pol III) RNAs (MRP RNA, RNAse P H1 RNA, hY RNAs[hY1, 2, 5], Alu RNA, and SRP [7SL] RNA) and RNA binding proteins (nucleolin, PTB, CUG-BP, KSRP, Raver1, Raver2, and Rod). […] Extensive in vitro studies have shown that the PNC is unique to tumor cells and preferentially forms in tumor cells derived from solid tissues. Examination of cancer cell lines from various origins and malignant capacities has shown that PNC prevalence correlates with the malignancy of tumors and has the potential to be developed as a pan-cancer prognostic marker. […] Although the PNC is associated with a DNA locus and a handful of components have been identified, much remains to be investigated regarding the structure and function of the PNC and its mechanistic link to cancer. We have previously shown that PNC prevalence reduction is a valid strategy to identify compounds that can be used to study the structure and function of the PNC. It is necessary, however, to create a screening platform that is able to test a large number of compounds in an automated fashion. Here we report the development and robustness of an automated whole-cell phenotypic image-based screening assay that is capable of identifying such compounds. We conducted a followup assay to measure the effects of the lead candidates on Caspase 3/7 activation using a luminescent Caspase kit (Caspase 3/7 Glo). The highly metastatic PC3M-GFP reporter cell line was used in this study.
Caspase 3/7 Assay 1. Cells at a density of 75-90% confluency in T175 flasks were harvested using 7 ml TrypLE Express cell dissociation reagent. After dissociation (5 minutes room temperature incubation) 10 ml of complete media was added to the TrypLE/cell suspension. The liquid was transferred to a 50 ml Conical tube and cells were pelleted at 1000 RPM for 5 min. Supernatant was removed and cells were resuspended to a final density of 150-200 cells/ul in complete media. 2. Cells were plated in 5 ul volume (2000 cells/well) into 1536 well White solid bottom plates and allowed to recover and adhere at 37 C in a humidified 5% CO2 incubator for 4 hours. 3. After 4 hour incubation, compound libraries (23 nl of […] in columns 5-48) were transferred to the plates in duplicate using a 1536 well pintool. Camptothecin positive control (59 uM final) was added to column 2 and 1:3 dilutions of camptothecin was added to column 3. DMSO negative controls were present in columns 1 and 4. 4. After a 24 hour incubation in the 37 C incubator, all wells were treated with 3 ul of Caspase Glo 3/7 reagent using a multidrop combi dispenser (ThermoFisher). Bubbles that formed during dispensing were removed by spinning the plates for 1 minutre at 1500 RPM on a table top centrifuge. Plates were incubated at room temperature for 5 minutes. 5. Luminescencent signal was detected on a Viewlux CCD based imager (PerkinElmer) with a clear filter and a 30 second integration time. The The PC3M cell line stably expressing the PTB-GFP was provided by Sui Huang of Northwestern University. The media and cell culture reagents were purchased from Invitrogen (Carlsbad, CA). […]
For `COC(=O)c1ccc(CSc2ccccc2C)o1`, the outcome was “inactive”. For `CC1(c2cccc([N+](=O)[O-])c2)CC(C)(C)N(C(=O)c2ccccc2)c2ccccc21` (stereo unspecified), the outcome was “inactive”. In the case of `COC(=O)C1=C(C)N(c2ccc(Br)cc2)C(=O)/C1=C\c1ccco1`, the outcome is reported as “inactive”. With `CCOC(=O)c1c(-c2cccc(C)c2)csc1NC(=O)c1c(-c2ccccc2)noc1C` the outcome was “inactive”. In the case of `N=c1c2c(-c3ccccc3)c(-c3ccccc3)n(Cc3ccccc3)c2ncn1CCCO`, the outcome is reported as “inactive”. In the case of `Cn1c2ccccc2c(=O)c2c(=O)n(Cc3ccco3)c(COc3ccccc3)nc21`, the outcome is reported as “inactive”.
